ERK EGF block: blocks ERK signaling stimulated by EGF | AID 1454 | actives 0.41% (n = 130,000) | Potency, µM (doses to about 11.5 µM), for the others: at the highest dose activity change, negative = inhibition, hits mostly inhibitors | HEK293-V1b, EGF-stimulated phospho-ERK AlphaScreen;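 further: potency means the concentration at half of the fitted maximal effect; plate controls were stimulated vehicle wells for no effect and unstimulated vehicle basal for full effect; nearly all actives have a fitted effect of over 55% in size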
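HEK293 cells stably expressing V1b receptor, serum-reduced (1% FBS) overnight, pretreated 30 min with compound, then stimulated 5 min with 25 nM EGF; phospho-ERK detected by AlphaScreen SureFire. AC50 from Hill fits, normalized to DMSO and EGF.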
c-Raf inh: c-Raf inhibition, ERK pathway follow-up; shares compounds with ERK EGF block; c-Raf kinase inhibition, homogeneous biochemical assay; activity change, negative = inhibition, % at 76.9 µM; 70 tested, under 10 active
MEK1 kinase inh: ERK pathway inhibitors follow-up: human MEK1 kinase inhibition; shares compounds with ERK EGF block; homogeneous MEK kinase activity assay, ERK pathway; Potency, µM (doses to about 76.9 µM), for the others: top-dose activity change, negative = inhibition, actives largely listed as inhibitors; 70 tested, under 10 active; AID 1732
Target sequence (Q02750 whole entry, looked up): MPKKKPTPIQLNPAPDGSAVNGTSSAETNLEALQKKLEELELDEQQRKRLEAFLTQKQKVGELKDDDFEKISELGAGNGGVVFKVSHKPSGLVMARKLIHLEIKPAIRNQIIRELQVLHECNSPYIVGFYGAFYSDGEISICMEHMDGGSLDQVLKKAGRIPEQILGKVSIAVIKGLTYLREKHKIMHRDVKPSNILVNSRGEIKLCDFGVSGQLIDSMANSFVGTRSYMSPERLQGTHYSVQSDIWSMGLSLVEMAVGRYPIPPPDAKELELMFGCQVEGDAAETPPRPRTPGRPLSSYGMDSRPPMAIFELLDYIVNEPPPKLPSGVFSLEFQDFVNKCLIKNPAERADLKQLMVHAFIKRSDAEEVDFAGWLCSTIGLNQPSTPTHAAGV
An asterisk follows results filed as active; ? = inconclusive; / = no result shown; [ ] = another dose, or the depositor's remark. Shown is part of a subset that was picked to be rich in hits. The call rests on the fitted dose curve; in most records, active means well fitted curve in the direction sought with a large enough effect; inconclusive means small, poorly fitted or top-dose-only effect, or another doubt; inactive means no such curve, though single readings can be large; an effect the other way counts as inactive or inconclusive.

SMILES	ERK EGF block	others
CC(=O)C1CCC2C3CCC4=CC(=O)CC[C@@]4(C)C3CC[C@]12C (stereo partly drawn)	4%
CC/C=C\C/C=C\C/C=C\C/C=C\C/C=C\CCCC(=O)NC(C)C(=O)O (stereo not drawn)	0%
COc1ccc2c(c1OC)CN1CCc3cc4c(cc3[C@H]1C2)OCO4	5%[25.7 µM]
CCN(CC)c1ccc(C=C2C(=O)NC(=S)NC2=O)cc1	28µM*
COc1ccc2c(c1)c(CCN1CCOCC1)c(C)n2C(=O)c1cccc(Cl)c1Cl	2%
COC(=O)[C@]1(C)CC[C@@]2(C)CC[C@@]3(C)C4=CC=C5C(=CC(=O)C(O)=C5C)[C@@]4(C)CC[C@@]3(C)C2C1 (stereo partly drawn)	14µM*
CCn1nc(-c2ccccc2)nc2c(=O)n(C)c(=O)nc1-2	0%	c-Raf inh=?;MEK1 kinase inh=0.63µM*
CC/C=C\C/C=C\C/C=C\C/C=C\C/C=C\CCCC(=O)NCCCC(=O)O	-9%
COC(=O)[C@H]1C[C@H]2CC[C@H](O)C[C@H]2N1CC1CC1	-1%
Oc1ccc2[nH]cc(CCCCN3CC=C(c4ccccc4)CC3)c2c1	1%
COc1ccc(-c2nc3ccccc3c(=O)n2-c2ccc(OC)cc2)cc1	-13%
CC(=O)O[C@H]1C[C@@H](O[C@@H]2[C@H](C)O[C@H](O[C@@H]3[C@H](C)O[C@H](O[C@@H]4CC[C@@]5(C)[C@@H](CC[C@]6(C)[C@]5(C)C[C@H](O)[C@]5(C)[C@@H](C7=CC(=O)OC7)CC[C@@]56O)C4)C[C@@H]3O)C[C@@H]2O)O[C@@H](C)[C@H]1O[C@H]1O[C@@H](CO)[C@@H](O)[C@@H](O)[C@@H]1O	-6%[25.7 µM]
O=C1NC(=O)N(Cc2ccccc2)C(=O)/C1=C/c1cnc(-c2ccccc2)nc1	0%
CN1CCN(c2ccc(S(C)(=O)=O)cc2[N+](=O)[O-])CC1	-3%
C=CCN1C(=O)NC(=O)/C(=C/C=C/c2ccccc2)C1=O	22µM*
COC(=O)COc1cc(Cl)c(Cl)cc1Cl	17%
CN1CC[C@@]2(c3cccc(O)c3)Cc3nc4ccccc4cc3C[C@H]2C1	18%
CCCN1[C@@H]2C[C@@H](O)CC[C@@H]2C[C@H]1C(=O)OC	-3%
Cc1nn(C(C)(C)C)c(C)c1/C=N/OC(=O)Nc1ccc(Cl)c(Cl)c1	32µM*
CN(CCc1ccc(Cl)c(Cl)c1)[C@H]1CCCC[C@H]1N1CCCC1	-13%
COc1cc2c(cc1O)C[C@H]1c3c(cc(OC)c(O)c3-2)CCN1C	3%
CC(C)(C#N)O[C@H]1OC(CO)C(O)C(O)C1O (stereo partly drawn)	16%
CC/C=C\C[C@@H](/C=C/C=C\C/C=C\C/C=C\CCCC(=O)O)OO	-10%
C=C(C)C1Cc2c(ccc3c2OC2COc4cc(OC)c(OC)cc4C2C3=O)O1 (stereo not drawn)	8%
CN(C)C1C(=O)C(C(N)=O)=C(O)[C@@]2(O)C(=O)C3=C(O)c4c(O)ccc(Cl)c4[C@](C)(O)C3CC12 (stereo partly drawn)	-4%
SMILES	ERK EGF block	others
NC(=O)c1cn(C2OC(CO)C(O)C2O)c2ncnc(N)c12 (stereo not drawn)	-2%
Cc1nc2c(=O)n(C)c(=O)nc-2n(C)n1	22%	c-Raf inh=?;MEK1 kinase inh=?
CCC1/C=C/C=CCC(C)C(O)[C@@](C)(O)C(=O)C(C)C(O)C(C)C(=O)C(C)C(O)C(C)C=CC(=O)O[C@H]2C(C)C(CC1)O[C@]1(CCC(C)C(CC(C)O)O1)C2C (stereo partly drawn)	19%
C=C1C(=O)O[C@H]2C[C@@H](C)[C@@H]3C=CC(=O)[C@@]3(C)C[C@H]12	1%[57.5 µM]
CCCCC[C@@H](/C=C/C=C\CCCCCCCCCC(=O)O)OO	-4%
CCc1ccc(C(=O)NN(C(=O)c2cc(C)cc(C)c2)C(C)(C)C)cc1	4%
c1ccc(Cn2ccnc2)cc1	-12%[57.5 µM]
C=C1C(=O)O[C@H]2[C@H]1[C@H](OC(=O)CC(=O)O[C@@H]1C[C@@H](C)[C@@H]3C=CC(=O)[C@@]3(C)[C@H]3OC(=O)C(=C)[C@H]13)C[C@@H](C)[C@H]1C=CC(=O)[C@]12C	13%[57.5 µM]
C=CCNC(=S)Nc1ccc(OC(=O)Nc2ccc(Cl)c(Cl)c2)cc1	-16%[57.5 µM]
CC1OC(=O)C(C(C)C)NC(=O)C(C(C)C)OC(=O)C(C(C)C)NC(=O)C(C)OC(=O)C(C(C)C)NC(=O)C(C(C)C)OC(=O)C(C(C)C)NC(=O)C(C)OC(=O)C(C(C)C)NC(=O)C(C(C)C)OC(=O)C(C(C)C)NC1=O (stereo not drawn)	7%
O=C1C=C2C=CC3C[C@@]2(O1)C1CCCCN31 (stereo partly drawn)	2%
CC(C)CC(N)C1(c2ccc(Cl)cc2)CCC1 (stereo not drawn)	-12%
CC1(C)C(=O)C=C[C@@]2(C)C1=C(O)C(=O)[C@@]1(C)C2CC[C@@]2(C)C(c3ccoc3)C[C@H]3O[C@@]321 (stereo partly drawn)	2%
CCCCCCCCCCCCCC(=O)OC1C(C)[C@@]2(O)C(C=C(CO)C[C@]3(O)C(=O)C(C)=C[C@H]23)[C@@H]2C(C)(C)[C@]12OC(C)=O (stereo partly drawn)	24%
CC(C)n1cnc2c(C(=O)N[C@H]3CN4CCC3CC4)cc(Cl)cc21	-5%
Cc1ccc2c(c1)=NC(=O)/C(=C/c1c(O)[nH]c(=O)[nH]c1=O)C=2	-8%[57.5 µM]
CCNC(=O)[C@@H]1O[C@@H](n2cnc3c(N)ncnc32)[C@H](O)[C@H]1O	-14%
Cn1nc(-c2ccccc2)nc2c(=O)n(C)c(=O)nc1-2	/	c-Raf inh=?;MEK1 kinase inh=0.71µM*
